Source: PubChem
CYP2C9 activ: human CYP2C9 activators, primary screen, biochemical, luminescence | Cytochrome P450 2C9 (Homo sapiens), P11712 | recombinant CYP2C9, luciferin-H conversion; active compounds read high; factor 1 = untreated enzyme, 0 = blocked | activation factor at 5 µM | 1.4% of 96,000 active;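 active = activation factor of 2 or more for CYP2C9 at a 5 µM dose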
Target sequence (P11712 whole entry, looked up): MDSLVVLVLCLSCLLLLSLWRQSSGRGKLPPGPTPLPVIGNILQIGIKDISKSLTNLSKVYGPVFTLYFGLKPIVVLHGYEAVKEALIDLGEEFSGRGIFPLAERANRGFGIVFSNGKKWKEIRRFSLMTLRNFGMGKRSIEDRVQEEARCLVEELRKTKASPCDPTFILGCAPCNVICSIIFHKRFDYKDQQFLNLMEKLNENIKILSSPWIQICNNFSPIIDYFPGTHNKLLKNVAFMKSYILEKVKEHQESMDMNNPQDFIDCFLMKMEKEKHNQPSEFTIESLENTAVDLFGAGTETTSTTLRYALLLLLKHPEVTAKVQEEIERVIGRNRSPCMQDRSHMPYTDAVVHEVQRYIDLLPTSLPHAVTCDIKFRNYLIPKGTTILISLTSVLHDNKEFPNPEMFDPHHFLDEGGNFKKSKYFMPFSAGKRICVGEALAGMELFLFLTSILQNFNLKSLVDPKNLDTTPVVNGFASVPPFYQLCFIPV
CYP2C19 act: human CYP2C19 activators, primary screen, biochemical, luminescence; recombinant CYP2C19, luciferin-H EGE luminescence; active compounds read high; 0 = fully inhibited enzyme, 1 = untreated enzyme; Cytochrome P450 2C19 (Homo sapiens), P33261; 96,000 tested, under 10 active; AID 1025, 2008; activation factor at 5 µM;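 active = activation factor of at least 2 at 5 µM in the primary screen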
CYP2C19 inh: blockers of cytochrome P450 2C19 activity – biochemical, luminescence, ADME assay, primary screen; P33261; CYP2C19 Supersomes, luciferin-H EGE luminescence, 30 min; inhibition, % at 5 µM; 21% of 96,000 active; AID 778, 2007;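 active = CYP2C19 inhibition above a set limit at 5 µM in the primary screen, cut at about 50% in these data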
Measles CPE: compounds protecting cells from measles virus cytopathic effect, primary screen, measles RdRp inhibitor project, single point, MLSMR library, absorbance | Measles virus-infected cells, CPE protection | protection (pct of control), % at 4 µM | 1.5% of 140,000 active | AID 841, 2007; in the data active = protection mostly above about 24%, no sharp cut-off; inactive = mostly below about 26%
CYP2C9 inhib: blockers of cytochrome P450 2C9 activity – biochemical, luminescence, ADME assay, primary screen | P11712 | 20% of 96,000 active | inhibition, % at 5 µM | AID 777, 2007 | CYP2C9 Supersomes, luciferin-H conversion;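 active = blocking of liver enzyme CYP2C9 beyond about 50% at 5 µM, limit read from the data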
Of the large screens only hits and unclear results are named; the others gave an inactive call. Hits are enriched below; roughly 22% of the tested compounds scored in any of these assays.

Cc1onc(-c2ccccc2Cl)c1C(=O)Nc1ncn[nH]1	none (no result: CYP2C9 activ, CYP2C19 act, CYP2C19 inh, CYP2C9 inhib)
O=C(CCCCCn1c(=S)[nH]c2cc3c(cc2c1=O)OCO3)N1CCN(C2CCCCC2)CC1	CYP2C9 inhib 80.9
CC(C)CCNC(=O)c1cnn2c(C(F)(F)F)cc(-c3ccco3)nc12	none
Cc1nn2c3c(cnc2c1-c1ccc(Cl)cc1)C(=O)CC(c1ccco1)C3 (configuration not stated)	none (no result: Measles CPE)
CNC(=O)NC(=O)C(C)OC(=O)c1cc2c(s1)CCCCC2 (configuration not stated)	Measles CPE 29 (no result: CYP2C9 activ, CYP2C19 act, CYP2C19 inh, CYP2C9 inhib)
COC(=O)c1cccc(N(C(=O)CNC(=O)c2ccco2)C(C(=O)NC2CCCC2)c2ccco2)c1 (configuration not stated)	CYP2C9 inhib 64
CC(C)c1ccc(C(=O)CC2(O)C(=O)N(CN3CCOCC3)c3ccccc32)cc1 (configuration not stated)	CYP2C19 inh 77.7
N#Cc1c(N2CCCCC2)nc(N)c2c(N)nc3c(c12)CC(c1ccccc1)O3 (configuration not stated)	CYP2C9 inhib 64
CCc1ccc2oc(-c3cccc(N)c3)nc2c1	none
CCOC(=O)CNS(=O)(=O)c1cc(-c2n[nH]c(=O)c3ccccc23)ccc1C	CYP2C19 inh 50, CYP2C9 inhib 65
COc1cc2c(cc1OC)C(c1cccc(OC)c1OC)CC(=O)N2 (configuration not stated)	none
CCOC(=O)c1c(-c2cccc3ccccc23)csc1NC(=O)C1C2CCC(O2)C1C(=O)O (configuration not stated)	none (no result: CYP2C9 activ, CYP2C19 act, CYP2C19 inh, CYP2C9 inhib)
O=C(CSc1nnc(CNc2ccc(F)cc2)n1Cc1ccco1)NC1CC1	none
CC1(C(=O)O)CCC(C(=O)NCCc2ccccc2)C1(C)C (configuration not stated)	none
O=C(Cc1ccccc1)N1CCCC(c2nc(-c3ccc(S(=O)(=O)N4CCCC4)cc3)no2)C1 (configuration not stated)	CYP2C9 inhib 73
CC(C)(C)OC(=O)N1CCC[C@H]1c1nnc(SCc2c(F)cccc2Cl)o1	CYP2C9 inhib 76
CCN1CCN(CC(=O)Nc2ccc3c(c2)OCCO3)C(=O)C1=O	none
Cc1ccc(-c2cc(-c3nnc(SCC(=O)N(C)CCC#N)n3N)c3ccccc3n2)cc1	none
COC(=O)COc1ccc(S(=O)(=O)Nc2ccc3c(c2)OCCO3)cc1Cl	CYP2C19 inh 98.4, CYP2C9 inhib 92.4
Cc1cc(Cl)ccc1OCC(=O)N1CC(C)CC(C)C1 (configuration not stated)	CYP2C19 inh 98
COCCN1C(=O)C(CC(=O)Nc2ccc(C(=O)O)cc2)SC1=Nc1ccccc1 (configuration not stated)	none
COc1ccc(-n2c(=O)c3ccccc3n(CC(=O)NC3CCCCC3)c2=O)c(OC)c1	none
CCOc1ccccc1NC(=O)CSc1nc2c(c(=O)n1C)SC(C)C2 (configuration not stated)	CYP2C9 inhib 61
O=C(CSc1nnc(CNC(=O)c2cccs2)o1)c1ccccc1	none
COc1ccc(NC(=O)/C(C#N)=C/C=C/c2ccco2)cc1	none (no result: CYP2C9 activ, CYP2C19 act, CYP2C19 inh, CYP2C9 inhib)
Cc1cc2ccccc2c(=O)n1CC(=O)NCC1COc2ccccc2O1 (configuration not stated)	none
O=[N+]([O-])c1cc(Cl)ccc1NCCNc1ncc(C(F)(F)F)cc1Cl	CYP2C19 inh 88
Cc1c(Cl)cccc1Nc1nc(N)nc(CN2CCCCCC2)n1	none
c1ccc(Cn2nnnc2C(c2cccs2)N2CCSCC2)cc1 (configuration not stated)	none (no result: CYP2C9 activ, CYP2C19 act, CYP2C19 inh, CYP2C9 inhib)
O=C(NCc1ccc2c(c1)OCO2)C(=O)NC1CCCCC1	none
COc1ccc(Nc2oc(COc3ccccc3F)nc2C#N)cc1	CYP2C19 inh 54, CYP2C9 inhib 60
c1ccc(C(c2ccccc2)N2CCN(Cc3nnnn3C3CCCC3)CC2)cc1	CYP2C19 inh 96, CYP2C9 inhib 98
CCC(=O)OC1c2ccccc2C(=O)N1Cc1ccccc1 (configuration not stated)	CYP2C19 inh 62.4
CC(C)n1cc(/C=N\NC(=O)c2cc3c(ccc4ccccc43)o2)c2ccccc21	none
CCOc1cc(C2NC(=O)N(C)C(C)=C2C(=O)OC)cc(Br)c1O (configuration not stated)	CYP2C9 inhib 86
Cn1c(=O)oc2cc(S(=O)(=O)N3CCCC(C(=O)NCCN4CCOCC4)C3)ccc21 (configuration not stated)	none
CN(C)c1ccnc(Oc2ccccc2)c1C#N	none
CNc1c([N+](=O)[O-])cnn1-c1ccc(Cl)cc1Cl	CYP2C19 inh 53
Cc1cnc(NC(=O)CSc2nnc(-c3cccs3)n2C)s1	none
Cc1ccc(SCc2cc(=O)n3[nH]cnc3n2)cc1	none (no result: CYP2C9 activ, CYP2C19 act, CYP2C19 inh, CYP2C9 inhib)
Cc1c(N2C(=O)CS/C2=N\N=C\c2ccc(Cl)cc2)c(=O)n(-c2ccccc2)n1C	none
CCn1cc(C(=O)OCC(=O)Nc2ccc(S(=O)(=O)N3CCCC3)cc2)c(=O)c2ccc(C)nc21	CYP2C9 inhib 68
COc1ccccc1N=c1sc2ccccc2n1C	CYP2C19 inh 77
CCn1c(C(=O)N2CCc3ccccc3C2)cc2oc3ccccc3c21	CYP2C19 inh 55, CYP2C9 inhib 53
Cc1oc(-c2ccc(Cl)cc2)nc1CN1CCCC(C(=O)NCCCN2CCOCC2)C1 (configuration not stated)	none
COc1ccccc1N1CCN(Cc2ccc(Br)o2)CC1	CYP2C19 inh 93, CYP2C9 inhib 54
COc1ccccc1C(=O)Oc1cc(N)n(S(=O)(=O)c2ccc(C)cc2)n1	CYP2C9 inhib 80.9
COc1ccc(C(=O)CN(C(=O)c2ccc(Cl)cc2)N2C(=O)C3CCCCC3C2=O)cc1 (configuration not stated)	none
CCOC(=O)CC(=O)CSc1ccc2nnc(-c3ccccc3)n2n1	none
COc1ccc(/C(C)=N\Nc2nc(-c3ccccc3)cc(=O)[nH]2)cc1	none (no result: CYP2C9 activ, CYP2C19 act, CYP2C19 inh, CYP2C9 inhib)
Cc1ccc(-c2nc(NC(=O)CSc3nnnn3-c3ccccc3)ns2)cc1	none
CSCCC(NC(=O)C12CC3CC(CC(C3)C1)C2)C(=O)OCC(=O)c1ccccc1 (configuration not stated)	none (no result: CYP2C9 activ, CYP2C19 act, CYP2C19 inh, CYP2C9 inhib)
CCOC(=O)CNC(=O)C1CCCN(c2ncccn2)C1 (configuration not stated)	none
COc1ccc(/C=C/C(=O)Nc2sc3c(c2C(=O)NCc2cccnc2)CCCC3)cc1	CYP2C19 inh 75, CYP2C9 inhib 97
COc1ccc(CSc2nnnn2Cc2ccccc2)cc1OC	CYP2C19 inh 88.8, CYP2C9 inhib 74.9
Cc1[nH]c2ccccc2c1C1(O)C(=O)N(C(C)C)c2ccccc21 (configuration not stated)	CYP2C19 inh 95
O=C(CS(=O)c1cccc(C(F)(F)F)c1)Nc1ccc(Cl)cc1Cl (configuration not stated)	CYP2C9 activ 2.1, CYP2C19 inh 100
CC(C)CCNC(=O)c1c[nH]c2ccc(S(=O)(=O)N3CCC4(CC3)OCCO4)cc2c1=O	none (no result: CYP2C9 activ, CYP2C19 act, CYP2C19 inh, CYP2C9 inhib)
Cc1cc(OCCCn2ccnc2)cc(C)c1Cl	CYP2C19 inh 100, CYP2C9 inhib 97
O=C(CN1CCCCC1)NCCNC(=O)CN1CCCCC1	none
